What all share (assay): Primary Screen for Target Class Profiling of Small Molecule Inhibitors of Methyltransferases
Experiment [1] addresses Catechol O-methyltransferase (Homo sapiens) (UniProt P21964). As to conditions: purified enzyme, MTase-Glo SAH luminescence; at 40 µM; stronger effect = lower value. The source says:
(§1) PI: Matthew D. Hall Ph.D. and Quinlin M. Hanson Ph.D.
(§2) National Center for Advancing Translational Sciences (NCATS)
(§3) National Institute of Health (NIH), Rockville, MD
(§4) Target class profiling (TCP) is a chemical biology approach amenable to investigating understudied biological targets. TCP is achieved by developing a generalizable assay platform and applying it to screen a curated set of compound libraries against representative members of a target class. Small molecule methyltransferases (SMMTase) are a subclass of methyltransferase that act on metabolites to modulate signaling pathways, metabolize xenobiotics, or balance the available methyl pool. We screened four curated libraries totaling 27,574 unique compounds against the SMMTases nicotinamide N-methyltransferase (NNMT), phenylethanolamine N-methyltransferase (PNMT), histamine N-methyltransferase (HNMT), glycine N-methyltransferase (GNMT), catechol O-methyltransferase (COMT), and guanidinoacetate N-methyltransferase (GAMT). The data generated by this TCP can be leveraged for informed tool molecule development. For example, in the associated publication we identified a chemotype of HNMT-selective inhibitors. Additionally, we identified a putative SMMTase-selective inhibitor with potential as a tool molecule for studying broader methyltransferase biology.
(§5) High-through put screening assays were developed at the National Center for Advancing Translational Science (NCATS) for the enzymes NNMT, PNMT, HNMT, GNMT, COMT, and GAMT. Enzymatic activity was measured as a function of SAM cofactor conversion using the MTase Glo kit (Promega) for all enzymes. All assays were performed in 1536-well format with substrates and SAM concentrations at KM values. Enzyme concentration and assay timing were optimized for 10-20% SAM conversion. Initial screening of 27,574 compounds was done as single-point assays using the highest compound concentration (40 uM). […] These compounds were replated in 11-point dose response and assayed against NNMT, PNMT, HNMT, GNMT, COMT, GAMT, and a counter-assay. The IC50 and efficacy (maximal response) values were determined for each dose-response curve. These values are also accounted for in the area under the curve (AUC) values.
(§6) PROTOCOL TABLE (as described by Inglese J, Shamu CE and Guy RK. 2007)
(§7) SEQUENCE No. (e.g., 1, 2, 3, etc.); […] (e.g., Cells, Incubation, Reagent, etc.); VALUE; DESCRIPTION.
(§8) 1; Reagent; 2 uL; SMMTase Enzyme (2x) in reaction buffer, columns 1- 48.
(§9) 2; Reagent; 1 uL; SAM (4x) in reaction buffer, columns 1-48.
(§10) 3; Controls; 23 nL; DMSO in column 4; sinefungin in DMSO (0 uM - 40 uM) in 7-point 1:2 dilution series (n = 2) in column 2.
(§11) 4; Compounds; 23 nL; Columns 5-48.
(§12) 5; Reagent; 1 uL; Substrate (4x) in reaction buffer, columns 2-48.
(§13) 6; Time; 20-30 min; Incubation.
(§14) 7; Reagent; 1 uL; MTase-Glo reagent (5X), columns 1-48.
(§15) 8; Time; 30 min; Incubation.
(§16) 9; Reagent; 5 uL; MTase-Glo Detection reagent, columns 1-48.
(§17) 10; Time; 30 min; Incubation, luminescence evolution.
(§18) 11; Detection; Luminescence; ViewLux uHTS Microplate Imager (PerkinElmer).
(§19) NOTES (numbers refer to Sequence numbers above)
(§20) 1, 2, 5. White Medium Binding Greiner 1536-well plates (Cat #789175-F, Greiner Bio-One, Monroe, NC); Reaction buffer: 50 mM Tris, pH 8.0, 3 mM MgCl2, 1 mM EDTA, 50 mM NaCl, 1 mM DTT, and 0.1 mg/mL BSA. Evaporation was prevented by covering assay plates with metal lids containing holes to allow gas diffusion.
(§21) 1. Six SMMTase were profiled: HNMT, GNMT, PNMT, COMT, NNMT, GAMT
(§22) 5. The corresponding substrate was used for each enzyme: HNMT - 5.3 uM Histamine; GNMT - >500 uM Glycine; PNMT - 16.2 uM Norephinephrine; COMT - 13.7 uM Norephinephrine; NNMT - 3.8 uM Nicotinamide; GAMT - 2.5 uM Guanidinoacetate.6, 8, 10. Room temperature
(§23) 6. Final reaction conditions: 10 nM COMT, 5 uM SAM, 15 uM norepinephrine, 50 mM Tris, pH 8.0, 3 mM MgCl2, 1 mM EDTA, 50 mM NaCl, 1 mM DTT, and 0.1 mg/mL BSA; refer to tables 2 and S1 for specific timing.
8. […]

Experiment [2] deals with Glycine N-methyltransferase (Homo sapiens) (UniProt Q14749). Conditions: purified enzyme, MTase-Glo SAH luminescence; measured here: GNMT inhibition; at 40 µM; stronger effect = lower value.
Text: as §1, §2, §3, §4, §5, §6, §7, §8, §9, §10, §11, §12, §13, §14, §15, §16, §17, §18, §19, §20, §21, §22, §23
8. […]

For experiment [3], the target named is Guanidinoacetate N-methyltransferase (Homo sapiens) (UniProt Q14353). Conditions: purified enzyme, MTase-Glo SAH luminescence; measured here: GAMT inhibition; at 40 µM; stronger effect = lower value.
Text: as §1, §2, §3, §4, §5, §6, §7, §8, §9, §10, §11, §12, §13, §14, §15, §16, §17, §18, §19, §20, §21, §22, §23
8. […]

For experiment [4], the target named is Histamine N-methyltransferase (Homo sapiens) (UniProt P50135). As to conditions: purified enzyme, MTase-Glo SAH luminescence; measured here: HNMT inhibition; at 40 µM; stronger effect = lower value.
Text: as §1, §2, §3, §4, §5, §6, §7, §8, §9, §10, §11, §12, §13, §14, §15, §16, §17, §18, §19, §20, §21, §22, §23
8. […]

Experiment [5] deals with Nicotinamide N-methyltransferase (Homo sapiens) (UniProt P40261). Conditions: purified enzyme, MTase-Glo SAH luminescence; measured here: NNMT inhibition; at 40 µM; stronger effect = lower value.
Text: as §1, §2, §3, §4, §5, §6, §7, §8, §9, §10, §11, §12, §13, §14, §15, §16, §17, §18, §19, §20, §21, §22, §23
8. […]

Experiment [6] deals with Phenylethanolamine N-methyltransferase (Homo sapiens) (UniProt P11086). Conditions: purified enzyme, MTase-Glo SAH luminescence; measured here: PNMT inhibition; at 40 µM; stronger effect = lower value.
Text: as §1, §2, §3, §4, §5, §6, §7, §8, §9, §10, §11, §12, §13, §14, §15, §16, §17, §18, §19, §20, §21, §22, §23
8. […]

The whole screen tested about 25,000 compounds, of which about 970 (3.9%) were called active. Roughly 8% stayed inconclusive and do not appear here. How the calls were made is not given here. The full list was thinned out, with actives kept by preference.
On the % scale 0 is the no-effect control and ±100 the full control effect.

Phenylethanolamine N-methyltransferase (Homo sapiens), sequence (P11086 whole entry, looked up): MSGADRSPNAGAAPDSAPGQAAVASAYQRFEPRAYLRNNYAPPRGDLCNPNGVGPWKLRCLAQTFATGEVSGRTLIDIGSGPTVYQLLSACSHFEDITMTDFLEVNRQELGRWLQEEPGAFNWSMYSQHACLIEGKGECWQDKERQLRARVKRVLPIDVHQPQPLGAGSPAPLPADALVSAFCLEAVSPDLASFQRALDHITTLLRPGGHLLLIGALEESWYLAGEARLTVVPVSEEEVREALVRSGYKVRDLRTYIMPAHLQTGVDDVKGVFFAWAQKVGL
Glycine N-methyltransferase (Homo sapiens), sequence (Q14749 whole entry, looked up): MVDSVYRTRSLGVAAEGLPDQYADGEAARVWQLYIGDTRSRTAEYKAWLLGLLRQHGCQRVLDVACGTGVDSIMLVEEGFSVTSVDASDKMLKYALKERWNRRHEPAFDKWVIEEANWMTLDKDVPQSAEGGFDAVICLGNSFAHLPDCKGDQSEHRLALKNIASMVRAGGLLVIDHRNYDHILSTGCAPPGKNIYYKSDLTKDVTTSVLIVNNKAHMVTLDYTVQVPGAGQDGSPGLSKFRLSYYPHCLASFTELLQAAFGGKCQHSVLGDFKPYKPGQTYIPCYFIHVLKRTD
Catechol O-methyltransferase (Homo sapiens), sequence (P21964 whole entry, looked up): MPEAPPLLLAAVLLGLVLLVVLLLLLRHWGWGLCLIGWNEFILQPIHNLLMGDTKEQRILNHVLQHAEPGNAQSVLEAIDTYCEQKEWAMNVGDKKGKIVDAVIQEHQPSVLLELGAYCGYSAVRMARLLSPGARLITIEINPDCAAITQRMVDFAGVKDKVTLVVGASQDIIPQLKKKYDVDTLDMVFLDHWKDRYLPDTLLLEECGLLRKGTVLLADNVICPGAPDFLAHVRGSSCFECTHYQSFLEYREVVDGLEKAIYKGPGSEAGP
Histamine N-methyltransferase (Homo sapiens), sequence (P50135 whole entry, looked up): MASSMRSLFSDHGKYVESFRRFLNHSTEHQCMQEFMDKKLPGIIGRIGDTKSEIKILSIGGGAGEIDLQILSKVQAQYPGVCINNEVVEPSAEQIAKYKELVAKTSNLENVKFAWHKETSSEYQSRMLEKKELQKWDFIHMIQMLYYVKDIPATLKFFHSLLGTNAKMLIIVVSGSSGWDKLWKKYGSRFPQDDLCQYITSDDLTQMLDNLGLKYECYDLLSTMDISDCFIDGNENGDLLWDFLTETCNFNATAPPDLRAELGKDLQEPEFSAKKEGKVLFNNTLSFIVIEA
Nicotinamide N-methyltransferase (Homo sapiens), sequence (P40261 whole entry, looked up): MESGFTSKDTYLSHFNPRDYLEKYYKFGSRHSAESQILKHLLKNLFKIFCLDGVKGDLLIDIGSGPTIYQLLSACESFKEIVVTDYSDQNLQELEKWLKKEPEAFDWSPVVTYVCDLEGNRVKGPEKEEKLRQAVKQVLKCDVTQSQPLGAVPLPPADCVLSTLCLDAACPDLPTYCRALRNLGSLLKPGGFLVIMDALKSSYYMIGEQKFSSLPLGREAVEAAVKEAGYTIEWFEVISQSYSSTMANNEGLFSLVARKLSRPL

For `COC1CC(O[C@H]2CC[C@@]3(C)C(CCC4C3CC[C@]3(C)[C@@H](C5=CC(=O)OC5)CC[C@]43O)C2)OC(C)C1O` (stereo not given in full), the activity change, negative = inhibition in experiment [1] is -9.86% (inactive); in experiment [2], -6.87%; in experiment [3], -29.4%; in experiment [4], 1.18%; in experiment [5], -27.7%; in experiment [6], -12.7%.
As for `CCC1c2cccn2-c2ccccc2CN1C(=O)Nc1cccc(C)c1C` (stereo not given), the activity change, negative = inhibition in experiment [1] was 2.68% (inactive); in experiment [2] it was -0.789%; in experiment [3], 3.87%; in experiment [4] it was -2.49%; in experiment [5] it was -4.56%; in experiment [6], 2.16%.
For the molecule `COCC1CN(Cc2ccsc2)CC12CCNCC2` (stereo not given), the activity change, negative = inhibition in experiment [1] is -8.14% (inactive); in experiment [2], -4.38%; in experiment [3], -6.87%; in experiment [4], -9.72%; in experiment [5], -11.7%; in experiment [6], -11.5%.
As for `C[C@H]1O[C@@H](O[C@H]2CC[C@]3(CO)C4CC[C@]5(C)[C@@H](C6=CC(=O)OC6)CC[C@]5(O)[C@@H]4CC[C@H]3C2)[C@H](O)[C@H](O)[C@@H]1O[C@@H]1O[C@H](CO)[C@@H](O)[C@H](O)[C@H]1O` (stereo not given in full), the activity change, negative = inhibition in experiment [1] is -91.7% (active); in experiment [2], -5.56%; in experiment [3], -4.58%; in experiment [4], -5.35%; in experiment [5] it was -16%; in experiment [6] it was 0.37%.
Turning to `CN(C)c1ccc(C2c3cccn3-c3ccccc3CN2C(=O)Nc2ccccc2)cc1` (stereo not given), the activity change, negative = inhibition in experiment [1] is -1.13% (inactive); in experiment [2] it was 1.96%; in experiment [3], -0.001%; in experiment [4], -8%; in experiment [5], -4.78%; in experiment [6], -1.52%.
Take `COC(=O)c1ccccc1NC(=O)N1Cc2ccccc2-n2cccc2C1c1ccccc1Cl` (stereo not given): the activity change, negative = inhibition in experiment [1] was 3.56% (inactive); in experiment [2], 11.4%; in experiment [3] it was 3.31%; in experiment [4] it was 5.36%; in experiment [5], 0.178%; in experiment [6] it was 5.41%.
As to `CC(=O)Nc1ccc(-c2ccc3n(c2=O)C[C@H]2C[C@@H]3CN(C3CCN(C)CC3)C2)cc1`, the activity change, negative = inhibition is -5.08% (inactive) in experiment [1]; -3.31% in experiment [2]; -2.09% in experiment [3]; -19.5% in experiment [4]; -9.65% in experiment [5]; 8.92% in experiment [6].
`NCC(O)c1ccc(O)cc1` (stereo not given): the activity change, negative = inhibition in experiment [1] was 3.68% (active); in experiment [2], -1.52%; in experiment [3], 3.17%; in experiment [4], -74.4%; in experiment [5] it was -9.18%; in experiment [6], 11.4%.
As to `CCc1ccccc1NC(=O)N1Cc2ccccc2-n2cccc2C1c1ccccc1Cl` (stereo not given), the activity change, negative = inhibition in experiment [1] was -0.522% (inactive); in experiment [2], 4.4%; in experiment [3] it was 3.52%; in experiment [4], -2.61%; in experiment [5] it was 1.65%; in experiment [6], 1.03%.
Take `CCc1ccc(C2c3cccn3-c3ccccc3CN2C(=O)Nc2cc(C)cc(C)c2)cc1` (stereo not given): the activity change, negative = inhibition is 5.19% (inactive) in experiment [1]; 9.8% in experiment [2]; 0.9% in experiment [3]; 2.8% in experiment [4]; 4.04% in experiment [5]; 7.84% in experiment [6].
For the molecule `COc1cccc([C@H]2CN(c3cc(C)nc(N)n3)[C@@H]3C4CCN(CC4)[C@H]23)c1`, the activity change, negative = inhibition in experiment [1] was -2.54% (inactive); in experiment [2], -5.12%; in experiment [3], -8.6%; in experiment [4], -24.3%; in experiment [5] it was -8.14%; in experiment [6], -9.36%.
With `C#C[C@]1(O)CC[C@H]2[C@@H]3CC[C@H]4Cc5nc6nc7ccccc7n6cc5C[C@]4(C)[C@H]3CC[C@@]21C`, the activity change, negative = inhibition in experiment [1] was -23.3% (active); in experiment [2], -13.8%; in experiment [3], -29.6%; in experiment [4], -17.3%; in experiment [5] it was -52.4%; in experiment [6], -33.3%.
As for `CO[C@H]1C[C@H](O[C@H]2CC[C@]3(CO)[C@H]4CC[C@]5(C)[C@@H](C6=CC(=O)OC6)CC[C@]5(O)[C@@H]4CC[C@]3(O)C2)O[C@H](C)[C@H]1O`, the activity change, negative = inhibition is -8.57% (inactive) in experiment [1]; -6.2% in experiment [2]; -5.89% in experiment [3]; -0.519% in experiment [4]; -17.6% in experiment [5]; -14.3% in experiment [6].
Take `CN(C)c1ccc(C2c3cccn3-c3ccccc3CN2C(=O)NCc2ccccc2)cc1` (stereo not given): the activity change, negative = inhibition in experiment [1] was 0.57% (inactive); in experiment [2], 0.802%; in experiment [3] it was 6.24%; in experiment [4], -5.35%; in experiment [5] it was -6.61%; in experiment [6], -0.417%.
On to `COc1cccc(CC(=O)N2CCCCCC2CN2CCCC2)c1` (stereo not given), for which the activity change, negative = inhibition in experiment [1] was 3.61% (inactive); in experiment [2], -1.59%; in experiment [3], -5.27%; in experiment [4], -5.48%; in experiment [5], -4.35%; in experiment [6], 0.866%.

The values above are taken from PubChem BioAssay AID1745853 (National Center for Advancing Translational Sciences (NCATS), 2022).
